Results filed as inconclusive are left out. Entries that show only a call come without a potency. Activity calls are given as the source filed them. Calls come from the whole dose curve.

Results on 38 compounds are retold here after PubChem BioAssay (NCATS).

The assay is described as follows: Cytotoxicity counterscreen for inhibitors of SARS-CoV-2 cell entry (AID 1645845). Note: nearly all actives have a fitted effect of over 50% in size. To be noted: cell viability (SARS-CoV-2 entry assay cells); series mostly up to 57.1 µM; activity change, negative = cytotoxicity: at the top concentration. An outline of the steps:
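Counterscreen run in the same HEK293-ACE2 line as the pseudotyped-particle entry assay, without particles. Viability after 48 h at 37 C was read as ATP luminescence, scaled between cell-containing and cell-free wells.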
For orientation: The purpose of a counterscreen is to sort out artefacts and off-target activity.
`Oc1cccc(O)c1`: the “activity change, negative = cytotoxicity” value was -2.12% (inactive). On to `CNC[C@H](O)[C@@H](O)[C@H](O)[C@H](O)CO`, for which the compound was called inactive.

In the case of `O=C(c1ccccc1)c1ccccc1`, the result was inactive. For the compound `NC(=O)c1ccc([N+](=O)[O-])cc1Cl`, the compound was classed as inactive. Take `NC[C@H]1O[C@H](O[C@H]2[C@H](O[C@@H]3O[C@H](CO)[C@@H](O)[C@H]3O)C(O)[C@H](N)C[C@@H]2N)[C@H](N)[C@@H](O)[C@@H]1O` (stereo partly drawn): the outcome is “inactive [at 11.3 µM]”. With `CCN1CCCC1CNC(=O)c1cc(S(=O)(=O)CC)c(N)cc1OC` (stereo not drawn), the Potency result is “inactive”.

With `C/C(=N\O)[C@@H](C)NCC(C)(C)CN[C@H](C)/C(C)=N/O`, the “activity change, negative = cytotoxicity” value was -17.1% (inactive). Same read-out and setting: the result for `CC(CCc1ccccc1)NCC(O)c1ccc(O)c(C(N)=O)c1` (stereo not drawn) reads 3.04% (inactive); that for `O=c1[nH]c(=O)n([C@H]2C[C@H](O)[C@@H](CO)O2)cc1F`, -19.6% (inactive). For the compound `CO[C@@]1(NC(=O)Cc2cccs2)C(=O)N2C(C(=O)O)=C(COC(N)=O)CS[C@@H]21`, the compound was called inactive. On the same count and under the same terms, next, `CCCCC(CC)CN1CN(CC(CC)CCCC)CC(C)(N)C1` (stereo not drawn): “inactive”. Regarding `c1ccc2sc(SSc3nc4ccccc4s3)nc2c1`, the “activity change, negative = cytotoxicity” value was -5.13% [at 27.1 µM] (inactive). On the same count and under the same terms, next, `CCCCN(CCCC)CCCOC(=O)c1ccc(N)cc1`: -6.71% (inactive); `CC(=O)[C@H]1CC[C@H]2[C@@H]3C=CC4=CC(=O)CC[C@@]4(C)[C@@H]3CC[C@]12C`: -11% (inactive).

With `CC(CSC(=O)c1ccccc1)C(=O)N1C[C@@H](Sc2ccccc2)C[C@H]1C(=O)O` (stereo partly drawn), the “activity change, negative = cytotoxicity” value is 1.86% [at 27.1 µM] (inactive). On to `COc1cc(NS(=O)(=O)c2ccc(N)cc2)nc(C)n1`, for which the compound was classed as inactive. Still for that read-out and setting: the result for `COc1cc(C)c(/C=C/C(C)=C/C=C/C(C)=C/C(=O)O)c(C)c1C` reads “inactive”. For the compound `CC(C(=O)O)c1cccc(Oc2ccccc2)c1` (stereo not drawn), the “activity change, negative = cytotoxicity” value is -11.8% (inactive). The same measure, in the same setting: next, `CC(=O)OCC1=C(C(=O)O)N2C(=O)[C@@H](NC(=O)Cc3cccs3)[C@H]2SC1`: -4.6% (inactive).

Turning to `COc1ccc2cc([C@H](C)C(=O)O)ccc2c1`, the Potency entry is “inactive”. `CC(C)[C@H]1C(=O)N2CCC[C@H]2[C@]2(O)O[C@](NC(=O)[C@@H]3C[C@@H]4c5cccc6[nH]cc(c56)C[C@H]4N(C)C3)(C(C)C)C(=O)N12`: the result was inactive. As to `O=C(O)c1cc(N=Nc2ccc(O)c(C(=O)O)c2)ccc1O`, the “activity change, negative = cytotoxicity” value is -3.47% (inactive). On to `CCOC(=O)c1ccc(O)cc1`, for which the compound was called inactive. As to `CC(=O)[C@H]1CC[C@H]2[C@@H]3C[C@H](C)C4=CC(=O)CC[C@]4(C)[C@H]3[C@@H](O)C[C@]12C`, the compound was classed as inactive. Same read-out and setting: next, `CCOC(=O)[C@H](CCc1ccccc1)N[C@H]1CCCN2CCC[C@@H](C(=O)O)N2C1=O`: “inactive”; `CC(=O)N(c1onc(C)c1C)S(=O)(=O)c1ccc(N)cc1`: “inactive”; `CN1CCN(C(c2ccccc2)c2ccc(Cl)cc2)CC1` (stereo not drawn): “inactive”.

For `CCCCOC(=O)c1ccc(N)cc1`, the “activity change, negative = cytotoxicity” value is -14% (inactive). As for `CC(C)(Oc1ccc(C2CC2(Cl)Cl)cc1)C(=O)O` (stereo not drawn), the Potency result is “inactive”.

With `Cc1cc(C)c(NC(=O)CN(CC(=O)O)CC(=O)O)c(C)c1Br`, the “activity change, negative = cytotoxicity” value was 4.49% (inactive).

In the case of `CCCCCCCCCCCCCCCCCCO`, the compound was classed as inactive. As for `C[N+]1(C)[C@@H]2CC(OC(=O)[C@H](CO)c3ccccc3)C[C@H]1[C@@H]1O[C@@H]12` (stereo partly drawn), the Potency result is “inactive”.

Regarding `Cc1ccc(C(=O)C(=O)O)cc1C`, the “activity change, negative = cytotoxicity” value is -11% (inactive).

In the case of `Cc1c(NC(=O)c2cccnc2)c(=O)n(-c2ccccc2)n1C`, the call was inactive.

In the case of `NS(=O)(=O)c1cc2c(cc1C(F)(F)F)NC(Cc1ccccc1)NS2(=O)=O` (stereo not drawn), the “activity change, negative = cytotoxicity” value is 2.68% (inactive). For `Cc1ccccc1N1CCN(CCc2nnc3n2CCCC3)CC1`, the “activity change, negative = cytotoxicity” value is -22.8% (inactive). Turning to `O=C(O)/C=C\C(=O)O`, the compound was called inactive.

Take `CC(=O)OC(C)OC(=O)C(C)c1ccc(-c2ccccc2)c(F)c1` (stereo not drawn): the compound was classed as inactive.
